# Screening data (PubChem)
# TDP1 cell noCPT: qHTS for Inhibitors of human tyrosyl-DNA phosphodiesterase 1 (TDP1): qHTS in cells in absence of CPT. DT40 Tdp1-/- hTDP1 cells, no CPT, ATP luminescence, 48 h. Potency, µM (doses to about 46.2 µM), for the others: top-dose activity change, negative = growth inhibition, usual class: inhibitors. actives 15% (n = 420,000); note: potency is the fitted concentration of half-maximal effect; nearly all actives have a fitted effect of over 55% in size
#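 Stably hTDP1-transfected Tdp1-null chicken DT40 cells were treated with library compounds minus camptothecin and grown for at least 48 hr at 37 °C, after which cellular ATP was quantified by luminescence.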
# TDP1 cell CPT: DT40-hTDP1 cell growth loss with CPT; Potency, µM (highest dose often 46.2 µM), for the others: at the highest dose activity change, negative = growth inhibition, hits mostly inhibitors; actives 12% (n = 420,000); AID 686979; chicken DT40 Tdp1-/-;hTDP1 cells + 20 nM CPT, ATP luminescence, 48 h; note: potency is the fitted concentration of half-maximal effect; nearly all actives have a fitted effect of over 55% in size
#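 Chicken DT40 Tdp1-/- cells complemented with human TDP1, 400 cells/well, exposed to compounds plus 20 nM camptothecin for at least 48 h at 37 C; viability read as ATP content by CellTiter-Glo luminescence.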
# IL1B secr inh: inflammasome signaling inhibition, IL-1 beta readout; activity change, % at 57.5 µM; THP-1 LPS/ATP IL-1B secretion, AlphaLISA, 16 h; active compounds read low; actives 4.7% (n = 360,000); in the data active = activity change below about -50%; inconclusive = mostly about -30% to -49%
#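 THP-1 cells pretreated 1 hr with compounds (up to 57.5 uM final), then stimulated with LPS (250 ng/mL final) plus ATP (1.25 mM final); secreted IL-1B measured by AlphaLISA after 16 hr, decreased signal indicating inhibition.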
# HT1080 IDH1KD tx: kills HT-1080 cells with IDH1 knockdown | actives 2% (n = 360,000) | Potency, µM (titrated, usually from 46.1 µM), inactives show top-dose activity, negative = toxicity, most hits filed as cytotoxic | HT-1080 IDH1 knockdown viability, ATP luminescence, 48 h | AID 686971;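 note: potency is the fitted concentration of half-maximal effect; 0% = DMSO wells and -100% = cell-free medium wells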
#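 IDH1KD HT-1080 cells, 750/well, RPMI + 5% FBS; compound pinned after 2 h settling; 48 h, 37 °C; CellTiter-Glo luminescence; % activity normalised to DMSO and no-cell wells; curves fitted, classed by r2 and efficacy.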
# HT1080NT lethal: kills 2HG-producing HT-1080-NT fibrosarcoma cells | Potency, µM (series often up to 46.1 µM), inactives show at the highest dose activity, negative = less viability, usual class: cytotoxic | HT-1080-NT fibrosarcoma viability, CellTiter-Glo ATP luminescence, 48 h | actives 1.6% (n = 360,000);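 note: NT is the 2HG producing partner of a matched IDH1 knockdown line; potency is the fitted concentration of half-maximal effect; 0% = DMSO-treated cells and -100% = media-only wells without cells; nearly all actives have a fitted effect of over 55% in size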
#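 750 cells/well, RPMI + 5% FBS; 2 h settle, compound pin-transfer, 48 h at 37 degrees C. CellTiter-Glo 10 min RT, luminescence. Normalized to DMSO and media-only wells.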
# * hit, by the source's call; i = inactive; ? = inconclusive; · = no result shown; ! = not active in a repeat; [ ] = another dose, or the depositor's remark. Only some compounds are listed: those with a hit (about 19% of all), similar ones and a draw of the others. Unless noted, calls come from the whole dose curve; as a rule, active = well fitted curve in the direction sought with a large enough effect; inconclusive = small, poorly fitted or top-dose-only effect, or another doubt; inactive = no such curve, though single readings can be large; an effect the other way counts as inactive or inconclusive. Unless noted, % is set by controls: 0 for no effect and ±100 for the full control effect.
SMILES,TDP1 cell noCPT,TDP1 cell CPT,IL1B secr inh,HT1080 IDH1KD tx,HT1080NT lethal
Cc1ccc(CNC(=O)CCc2c(C)nc3nc(C)nn3c2C)cc1,-9%,-11%,·,·,·
Cc1ccccc1OCCCn1c(CO)nc2ccccc21,18µM*,?,3,-19%,-4%
CCC(C)C(=O)Nc1nc2ccc(OC)cc2s1 (configuration not stated),16µM*,?,-3,-2%,-2%
Cc1ccc(C(C(=O)NC2CCCC2)N(Cc2cccs2)C(=O)c2csnn2)o1 (configuration not stated),-19%,-28%,-4,16%,14%
O=C(O)COc1ccccc1-c1ccccc1,8%,4%,-1,10%,1%
CN(CCOc1ccc(Cl)cc1)C(=O)c1cc(S(=O)(=O)N2CCOCC2)ccc1N1CCCC1,21µM*,16µM*,-22,-26%,-23%
Nc1c(C(=O)c2ccc(Cl)cc2)sc2c1c(=O)[nH]c(=O)n2-c1ccccc1,0%,14%,51,-8%,-1%
O=C(CSc1nnc(-c2ccccc2O)o1)N1CCCCC1,-18%,1%,10,-6%,9%
C/C(=N/NC(=O)CCCOc1ccc(Cl)cc1Cl)c1ccc(C)o1,-29%,24%,-9,-18%,13%
COc1cc(-c2cc(NC=O)c3ncc(-c4ccc(F)cc4)n3c2)cc(OC)c1OC,?,?,-24,?,?
COc1ccccc1N1CCN(C(=O)CNS(=O)(=O)c2ccc(Br)s2)CC1,?,?,-5,-25%,-21%
COc1cc(/C=N/NC(=O)c2cc(-c3ccccc3Cl)nc3ccccc23)cc(OC)c1O,6.5µM*,?,-10,?,?
CN1C(=O)C(O)(CC(=O)/C=C/c2ccco2)c2cc(Br)ccc21 (configuration not stated),4.1µM*,6.5µM*,117,-14%,-18%
COCCCNC(=O)CCC(=O)N1Cc2ccccc2Oc2ncccc21,0%,-19%,·,·,·
Cc1ccc(S(=O)(=O)n2nccc2-c2c(-c3ccc(Cl)cc3)noc2C)cc1,16µM*,?,-14,?,-30%
CCN(CC)C(=O)C(=O)N/N=C/c1ccc(C(=O)O)cc1,0%,0%,16,11%,13%
CC1=C(C(=O)Nc2ccccc2C)C(c2cccs2)n2nc(SCc3ccccc3)nc2N1 (configuration not stated),21µM*,21µM*,·,·,·
Cc1cc(C(=O)COC(=O)c2ccc[nH]c2=O)c(C)n1-c1ccc(F)cc1,?,-4%,25,13%,-2%
c1ccc(Nc2c(-c3c[nH]c4ccccc34)nc3ccccn23)cc1,12µM*,15µM*,·,·,·
Cc1ccc(-c2cn3c(n2)sc2cc(C(=O)NC4CCCc5ccccc54)ccc23)cc1 (configuration not stated),13µM*,13µM*,·,·,·
COc1ccc(/C=C/c2nc3ccccc3c(=O)n2-c2cccc(C(F)(F)F)c2)cc1,12µM*,5.8µM*,·,·,·
CCOC(=O)c1c(CSC(=N)N)n(-c2ccc(Br)cc2)c2cc(Br)c(OC(C)=O)cc12,23µM*,?,-109*,-7%,13%
COC(=O)c1nnn(CC(=O)NC(=O)Nc2cccc(Cl)c2C)c1C(=O)OC,-15%,-4%,-9,1%,12%
Cc1ccc(O)c(C(=O)c2cnn(-c3ccccc3)c2)c1,12µM*,7.3µM*,7,1%,2%
CC(NS(=O)(=O)c1ccc(OCC(=O)Nc2cccc([N+](=O)[O-])c2)cc1)c1ccccc1 (configuration not stated),21µM*,?,-4,?,-29%
SMILES,TDP1 cell noCPT,TDP1 cell CPT,IL1B secr inh,HT1080 IDH1KD tx,HT1080NT lethal
Cc1ccc(CCN2C(=O)c3ccccc3C2C(=O)NCc2cccnc2)cc1 (configuration not stated),-4%,1%,-8,5%,11%
CCOC(=O)C1(Cc2ccccc2)CCCN(Cc2ccc(OCC)c(CO)c2)C1 (configuration not stated),?,?,-26,7%,0%
CCc1nc2c(OCc3cccc(Cl)c3)cccn2c1N(C)C(=O)C1CC1,?,16µM*,-21,?,-27%
O=C(COc1ccc(-c2ccccc2)cc1)NNC(=O)Nc1ccccc1,-19%,-12%,3,-10%,-4%
Cc1ccc(NC(=S)Nc2ccc(S(=O)(=O)N3CCOCC3)cc2)cc1S(=O)(=O)N1CCOCC1,-19%,?,-5,0%,-3%
CCCCC(C(=O)NC1CCCC1)N(C(=O)c1snc(C(N)=O)c1N)c1ccc(C)cc1 (configuration not stated),?,18µM*,-17,-10%,0%
CNc1c(N)c(=O)oc2ccccc12,-15%,-5%,11,0%,5%
Cc1ccc(N2CC(NC(=O)/C=C\c3ccc4c(c3)OCO4)CC2=O)cc1 (configuration not stated),?,-30%,·,·,·
CCOC(=O)c1cc(C)n(CC2CCC(C(=O)Nc3ccc(OC)cc3)CC2)c1C (configuration not stated),21µM*,15µM*,·,·,·
OCC1OC(n2cnc3c(=S)nc[nH]c32)C(O)C1O (configuration not stated),?,10µM*!,·,·,·
O=C(NC(=S)Nc1ccccc1N1CCN(C(=O)c2ccccc2)CC1)c1cccs1,?,?,9,0%,2%
O=C(COC(=O)C12CC3CC(CC(C3)C1)C2)Nc1ccc([N+](=O)[O-])cc1Cl,?,-30%,-1,-8%,5%
COc1ccc(/C=N/NC(=O)c2cccc(NC(=O)c3ccccc3Cl)c2)cc1,4.6µM*,3.7µM*,88,2.3µM*,5.8µM*
OC[C@@H]1CN(Cc2ccccc2)C[C@H](n2cnc3c(N4CCN(c5ccccc5)CC4)ncnc32)O1,?,?,-6,1%,-12%
CCOc1cccc(C(=O)Nc2nc3c(s2)CC(C(C)(C)C)CC3)c1 (configuration not stated),21µM*,21µM*,·,·,·
COc1ccc(C(=O)N2CCCCC2c2cc(C(=O)NCc3ccc(F)cc3)no2)cc1 (configuration not stated),?,16µM*,-11,-4%,2%
Cc1ccc(Oc2ccc(/C=N/O)cn2)cc1,16µM*,23µM*,-12,13%,1%
